PAFAH1B2 FP inh: PAFAH1B2 enzyme inhibitors, primary screen, biochemical, fluorescence polarization, human; actives 1.2% (n = 340,000); inhibition, % at 3.39 µM; recombinant PAFAH1B2, FP-rhodamine activity probe; Platelet-activating factor acetylhydrolase IB subunit alpha2 (Homo sapiens), P68402;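 active = inhibition above the mean of all tested compounds plus 3 SD, cut at about 24% in these data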;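 note: 0% = enzyme with DMSO and 100% = wells lacking PAFAH1B2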
Fam108B counter: mouse Fam108B serine hydrolase inhibitors, primary screen, counter-screen for RBBP9 inhibitor project, biochemical, fluorescence polarization. recombinant Fam108B, FP-Rh probe fluorescence polarization. inhibition, % at 9.51 µM. actives 0.33% (n = 300,000). AID 1947, 2009;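 active = inhibition above the screen mean inhibition plus 3 SD, computed separately per campaign, cut at about 18% in these data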;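 note: inhibitors lower polarization as less probe binds the enzyme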
pPAFAH inh: pPAFAH enzyme inhibitors, primary screen, biochemical, fluorescence polarization, human; inhibition, % at 3.39 µM; actives 1.5% (n = 330,000); Platelet-activating factor acetylhydrolase (Homo sapiens), Q13093; recombinant pPAFAH, FP-rhodamine probe fluorescence polarization; AID 463082, 2010;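 active = inhibition above the mean inhibition across the screen plus 3 SD, cut at about 25% in these data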;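 note: inhibitors block binding of the rhodamine activity-based probe so polarization drops; 0% = enzyme with DMSO and 100% = wells lacking pPAFAH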
Target sequence (Q13093 whole entry, looked up): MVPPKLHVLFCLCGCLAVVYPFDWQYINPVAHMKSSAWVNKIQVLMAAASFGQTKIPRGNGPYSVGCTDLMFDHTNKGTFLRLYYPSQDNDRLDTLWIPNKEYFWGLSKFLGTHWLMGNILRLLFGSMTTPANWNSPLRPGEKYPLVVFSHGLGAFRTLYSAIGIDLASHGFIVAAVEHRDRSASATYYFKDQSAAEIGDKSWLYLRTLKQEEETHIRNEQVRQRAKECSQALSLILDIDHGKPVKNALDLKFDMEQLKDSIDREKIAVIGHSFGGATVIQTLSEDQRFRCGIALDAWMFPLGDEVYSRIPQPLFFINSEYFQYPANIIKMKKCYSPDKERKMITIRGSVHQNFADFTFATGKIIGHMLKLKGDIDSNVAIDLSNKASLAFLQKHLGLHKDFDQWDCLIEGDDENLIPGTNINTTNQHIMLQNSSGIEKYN
PME-1 primary: PME-1 inhibitors via competitive probe labeling, primary screen, biochemical, fluorescence polarization, FP-Rh probe, HTS; AID 2130, 2009; recombinant PME-1; Protein phosphatase methylesterase 1 (Homo sapiens), Q9Y570; inhibition, % at 5.9 µM; actives 0.53% (n = 320,000);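 active = inhibition above the campaign mean of all compounds plus 3 SD, cut at about 26% in these data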;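 note: competitive labeling of PME-1 active site by serine hydrolase directed probe; 0% = PME-1 with DMSO and 100% = wells lacking PME-1 enzyme; inhibitors block probe labeling so polarization falls and inhibition rises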
PAFAH2 inh: PAFAH2 enzyme inhibitors, primary screen, biochemical, fluorescence polarization, human | inhibition, % at 3.39 µM | actives 0.99% (n = 340,000) | Platelet-activating factor acetylhydrolase 2, cytoplasmic (Homo sapiens), Q99487 | AID 492956, 2010 | recombinant PAFAH2, FP-rhodamine activity probe;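 active = inhibition above the mean over all tested compounds plus 3 SD, cut at about 30% in these data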;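 note: inhibitors block probe labeling of enzyme so polarization drops; 0% = enzyme with DMSO and 100% = wells lacking PAFAH2 protein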
PAFAH1B3 inh: PAFAH1B3 enzyme inhibitors, primary screen, biochemical, fluorescence polarization, human; actives 0.28% (n = 340,000); inhibition, % at 3.39 µM; AID 492972, 2010; Platelet-activating factor acetylhydrolase IB subunit alpha1 (Homo sapiens), Q15102; recombinant PAFAH1B3, FP-rhodamine probe;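 active = inhibition above the screen-wide average of all tested compounds plus 3 SD, cut at about 25% in these data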;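 note: 0% = enzyme with DMSO only and 100% = wells lacking PAFAH1B3 protein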
Target sequence (Q15102 whole entry, looked up): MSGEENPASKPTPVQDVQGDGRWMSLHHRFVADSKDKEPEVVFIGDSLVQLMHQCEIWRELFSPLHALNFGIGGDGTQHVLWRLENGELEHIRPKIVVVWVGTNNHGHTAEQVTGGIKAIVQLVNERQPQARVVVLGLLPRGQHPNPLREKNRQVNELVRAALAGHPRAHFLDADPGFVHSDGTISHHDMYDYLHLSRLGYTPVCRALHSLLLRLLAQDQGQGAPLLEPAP
Active calls of the source: *. Compounds with a hit are over-represented: about 2.8% of the library has one in this group of screens.

Results for C/C=C(\C)C(=O)OC1C(C)=C2C(C1OC(=O)CCCCC)C(C)(OC(C)=O)CC(OC(=O)CCC)C1(O)C2OC(=O)C1(C)O (centres undefined) ?
Fam108B counter: -8.8; pPAFAH inh: 38.2*; PME-1 primary: -3.9

What do the screens show for `CCCCN1C(=O)/C(=C\c2ccco2)C(=O)N(CCc2ccccc2)C1=O`?
PAFAH1B2 FP inh: -3.9; Fam108B counter: 0.5; pPAFAH inh: 29.2*; PME-1 primary: -8.7; PAFAH2 inh: 9.1; PAFAH1B3 inh: -18.2

What do the screens show for `O=P(O)(Oc1ccccc1)OC(c1ccccc1)C(F)(F)C(F)(F)F` (centres undefined)?
PAFAH1B2 FP inh: 76.7*; Fam108B counter: 0.0; pPAFAH inh: 1.4; PME-1 primary: 0.5; PAFAH2 inh: 11.4; PAFAH1B3 inh: 3.6

What do the screens show for `COc1cc(/C=C/c2nc3ccccc3c(=O)n2-c2cccc(O)c2)ccc1O`?
PAFAH1B2 FP inh: -1.1; Fam108B counter: 3.1; pPAFAH inh: 12.5; PME-1 primary: 36.2*; PAFAH2 inh: -13.7; PAFAH1B3 inh: -13.1

What do the screens show for `CC(C)CCOP(N)(=O)Oc1ccccc1Cl` (centres undefined)?
PAFAH1B2 FP inh: 85.2*; Fam108B counter: -1.0; pPAFAH inh: 0.6; PME-1 primary: 30.4*; PAFAH2 inh: 29.6; PAFAH1B3 inh: 25.7*

How did CCc1cc2c(s1)NC(=O)CN=C2c1cccs1 do in these assays?
PAFAH1B2 FP inh: -0.6; Fam108B counter: 2.5; pPAFAH inh: 32.6*; PME-1 primary: 9.3; PAFAH2 inh: 1.9; PAFAH1B3 inh: 4.9

How did CN1C(=O)NC(=O)/C(=C/c2ccc([N+](=O)[O-])s2)C1=O do in these assays?
PAFAH1B2 FP inh: 22.3; Fam108B counter: 6.8; pPAFAH inh: 25.4*; PME-1 primary: -5.8; PAFAH2 inh: 29.4; PAFAH1B3 inh: 23.3

Results for O=C(CCl)NCC1CCCO1 (centres undefined) ?
PAFAH1B2 FP inh: -1.9; Fam108B counter: 5.4; pPAFAH inh: 1.9; PME-1 primary: 5.0; PAFAH2 inh: 2.3; PAFAH1B3 inh: 7.9

Results for Cc1ccc(C(O)P(=O)(Oc2ccccc2)Oc2ccccc2)cc1 (centres undefined) ?
PAFAH1B2 FP inh: 1.9; Fam108B counter: 2.6; pPAFAH inh: 5.2; PME-1 primary: 38.0*; PAFAH2 inh: 19.9; PAFAH1B3 inh: 8.0

What do the screens show for `O=c1c2ccccc2nc(/C=C/c2ccc(O)c(O)c2)n1-c1ccccc1`?
PAFAH1B2 FP inh: -1.1; Fam108B counter: -10.0; pPAFAH inh: 30.5*; PME-1 primary: 26.7*; PAFAH2 inh: 1.0; PAFAH1B3 inh: 8.1

How did Cc1cccc(N2CCc3c2nc2ccccc2c3N)c1 do in these assays?
PAFAH1B2 FP inh: 0.2; Fam108B counter: 8.3; pPAFAH inh: 13.2; PME-1 primary: 11.8; PAFAH2 inh: 7.1; PAFAH1B3 inh: -0.3

How did O=C(c1ccco1)c1cn(Cc2ccccc2)c2ccccc12 do in these assays?
PAFAH1B2 FP inh: -5.3; Fam108B counter: -6.3; pPAFAH inh: 29.9*; PME-1 primary: -4.2; PAFAH2 inh: 2.8; PAFAH1B3 inh: -1.8

How did c1ccc(C2CC3CC4(CCCC4)N2O3)cc1 (centres undefined) do in these assays?
PAFAH1B2 FP inh: 3.0; Fam108B counter: 0.1; pPAFAH inh: 1.2; PME-1 primary: -1.1; PAFAH2 inh: 5.5; PAFAH1B3 inh: 2.4

How did CCOC(=O)C1=C(C)N(C)C2(C)CC1c1ccccc1O2 (centres undefined) do in these assays?
PAFAH1B2 FP inh: -0.6; Fam108B counter: 0.5; pPAFAH inh: 3.1; PME-1 primary: -3.6; PAFAH2 inh: 2.5; PAFAH1B3 inh: 7.4

What do the screens show for `O=C1NC(=O)N(Cc2ccccc2)C(=O)/C1=C\c1ccco1`?
PAFAH1B2 FP inh: 7.1; Fam108B counter: 3.0; pPAFAH inh: 19.7; PME-1 primary: -0.6; PAFAH2 inh: 11.1; PAFAH1B3 inh: 8.5

How did NP(=O)(OCCCc1ccccc1)c1ccccc1 (centres undefined) do in these assays?
PAFAH1B2 FP inh: 7.8; Fam108B counter: -6.1; pPAFAH inh: 0.1; PME-1 primary: 1.8; PAFAH2 inh: 11.1; PAFAH1B3 inh: -4.5

What do the screens show for `Cc1c(C(=O)O)cc(-c2ccccc2)n1Cc1ccccc1`?
PAFAH1B2 FP inh: 28.5*; Fam108B counter: 1.1; pPAFAH inh: 3.8; PME-1 primary: -8.7; PAFAH2 inh: 1.0; PAFAH1B3 inh: 4.9

What do the screens show for `COC(=O)C1=C(c2c(C)noc2C)C[C@@H]2CC[C@H]1N2C(=O)NCCCOC(C)C`?
PAFAH1B2 FP inh: -5.4; pPAFAH inh: -2.0; PME-1 primary: -1.2; PAFAH2 inh: -3.1; PAFAH1B3 inh: 3.5

How did CC(=O)NC(Cc1ccc(N(CCCl)CCCl)cc1)C(=O)O (centres undefined) do in these assays?
PAFAH1B2 FP inh: 6.6; Fam108B counter: 1.6; pPAFAH inh: -2.4; PME-1 primary: 1.9; PAFAH2 inh: 4.0; PAFAH1B3 inh: 5.3

How did COc1ccc(/C=N/N=C(/N)N[N+](=O)[O-])c(OC)c1 do in these assays?
PAFAH1B2 FP inh: 3.3; Fam108B counter: -0.9; pPAFAH inh: 2.6; PME-1 primary: -4.1; PAFAH2 inh: 3.6; PAFAH1B3 inh: 0.9

What do the screens show for `Cc1cccc(N2C(=O)/C(=C/c3ccc(N4CCN(C)CC4)o3)C(=O)NC2=S)c1C`?
PAFAH1B2 FP inh: -17.3; Fam108B counter: -24.1; pPAFAH inh: 8.2; PME-1 primary: -22.4; PAFAH2 inh: -17.3; PAFAH1B3 inh: -23.0

Results for CCC(C)c1ccc(N2C(=O)NC(=O)/C(=C/c3cccn3CCOc3ccc(C)cc3)C2=O)cc1 (centres undefined) ?
PAFAH1B2 FP inh: 16.6; Fam108B counter: 1.5; pPAFAH inh: 27.8*; PME-1 primary: -12.8; PAFAH2 inh: 25.2; PAFAH1B3 inh: 5.1

How did Cc1ccc(OP(=O)(O)Oc2ccc(C)cc2)cc1 do in these assays?
PAFAH1B2 FP inh: 2.2; Fam108B counter: -0.6; pPAFAH inh: -0.1; PME-1 primary: -0.3; PAFAH2 inh: 1.5; PAFAH1B3 inh: 6.3

Results for COc1cccc2c1C(=O)c1c(O)c3c(c(O)c1C2=O)CC(O)(C(C)=NO)CC3OC1CC(N)C(O)C(C)O1 (centres undefined) ?
PAFAH1B2 FP inh: 45.4*; PAFAH2 inh: 42.2*; PAFAH1B3 inh: 30.4*

How did CN[C@H]1C[C@H]2O[C@@](C)([C@H]1OC)n1c3ccccc3c3c4c(c5c6ccccc6n2c5c31)C(=O)NC4 do in these assays?
Fam108B counter: 47.9*; pPAFAH inh: 40.5*; PME-1 primary: 52.3*

What do the screens show for `Cc1ccccc1-n1c(O)c(/C=N/N2CCOCC2)c(=O)[nH]c1=S`?
PAFAH1B2 FP inh: -11.9; Fam108B counter: -1.9; pPAFAH inh: 2.4; PME-1 primary: -6.6; PAFAH2 inh: -4.0; PAFAH1B3 inh: -0.1

Bioassay records as filed in PubChem.
